MITF inh: blocks human microphthalmia-associated transcription factor. AlphaScreen MITF homodimerization, bead proximity signal. AID 1259374. inhibition, % at 2.6 µM. actives 0.91% (n = 650,000); in the data active = inhibition above about 50%;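 also: 0% = vehicle wells with protein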
TEAD-YAP block: TEAD-YAP interaction inhibition; HEK-TIYL cells, TEAD-Gal4/YAP UAS-luciferase luminescence; inhibition, % at 9.12 µM; actives 1.4% (n = 640,000); in the data active = inhibition above about 32%;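 also: 0% = median of test compound wells and 100% = reference inhibitor wells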
GPR151 activ: activators of human GPR151 | actives 1% (n = 650,000) | PathHunter beta-arrestin GPR151 cells, luminescence | AID 1508602 | activation, % at 11.2 µM; in the data active = activation above about 4.9%;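 also: 0% = median of compound wells and 100% = cells with positive control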
Target sequence (Q8TDV0 whole entry, looked up): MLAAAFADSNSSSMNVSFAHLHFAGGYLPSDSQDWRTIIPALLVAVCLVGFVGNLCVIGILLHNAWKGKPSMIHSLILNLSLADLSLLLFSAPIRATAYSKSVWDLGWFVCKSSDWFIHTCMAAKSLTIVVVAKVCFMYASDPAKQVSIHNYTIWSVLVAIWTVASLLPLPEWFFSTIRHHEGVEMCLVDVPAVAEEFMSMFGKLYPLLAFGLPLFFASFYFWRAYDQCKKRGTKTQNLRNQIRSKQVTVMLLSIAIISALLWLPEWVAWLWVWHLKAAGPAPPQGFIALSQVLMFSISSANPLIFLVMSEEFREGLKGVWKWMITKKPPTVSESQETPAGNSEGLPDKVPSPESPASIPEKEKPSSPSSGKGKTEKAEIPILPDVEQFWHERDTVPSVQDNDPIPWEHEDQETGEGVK
FBW7 act: human FBW7 E3 ligase activation, primary screen; Q969H0; AlphaScreen FBW7–phospho-cyclin E peptide binding, activator screen; normalized activity (activation), % at 26.1 µM; actives 0.13% (n = 650,000); AID 1259310; in the data active = normalized activity above about 1.9%;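 also: purified mutant Fbw7 with reduced substrate affinity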
Numbers without * were called inactive; . = no result shown. Hits are enriched below; roughly 3.4% of the tested compounds scored in any of these assays.

SMILES	MITF inh	TEAD-YAP block	GPR151 activ	FBW7 act
CCCC(C)N1C(=O)CC(=O)NC1=S (stereo not drawn)	-1	3	1	0
CC(C)(C)n1cc(C(=O)c2ccc3ccccc3c2O)cn1	-9	50*	0	0
CCC1CN(C)CCC1(O)c1ccccc1 (stereo not drawn)	10	9	1	0
CC(C)N(C(=O)CC1(CC(=O)N(C(C)C)C(C)C)C(=O)NC(=S)NC1=O)C(C)C	-2	4	0	0
O=C(O)COc1ccccc1/C=C1\C(=O)NC(=O)N(c2ccc(O)cc2)C1=O	75*	6	0	0
CO[C@@H]1C[C@@H](C[C@H]2CC[C@H](C)[C@H]([C@@H](C)C(=O)O)O2)O[C@]2(O[C@](C)([C@H]3CC[C@@](C)([C@@H]4O[C@@H]([C@H]5O[C@@](O)(CO)[C@H](C)C[C@@H]5C)C[C@@H]4C)O3)C[C@H]2C)[C@@H]1C	12	77*	-3	0
Cc1cccc(CN2CCN(C(C)C)CC2)c1	34	7	1	0
CCOC(=O)C1C2NC(=S)N(c3ccc(Cl)cc3)C1(C)Oc1c(OC)cccc12 (stereo not drawn)	26	62*	1	-1
O=c1c(O)c(-c2ccc(O)c(O)c2)oc2c(O)c(O)cc(O)c12	57*	-18	4	0
CCOC(=O)C1C2NC(=S)N(c3cccc(Cl)c3)C1(C)Oc1c(Cl)cc(Cl)cc12 (stereo not drawn)	-10	55*	-1	0
CN1CC=C(c2noc(CCC(=O)Nc3ccc(F)c(Cl)c3)n2)CC1	39	-1	-1	2.1*
N#Cc1cc(F)c(N2CCNCC2)cc1Cl	1	3	0	0
COc1ccc(CN2CCN(Cc3ccc(OC)cc3)CC2)cc1	14	6	-1	0
CCOC(=O)C1=C(C)NC(C)=C2C(=O)Oc3ccccc3C12 (stereo not drawn)	-3	0	1	0
C[C@H]1OC(O[C@H]2[C@@H](O)CC(O[C@H]3[C@@H](O)C[C@H](O[C@H]4CC[C@]5(C)C6CC[C@]7(C)[C@@H](C8=CC(=O)OC8)[C@@H](O)C[C@]7(O)[C@@H]6CC[C@@H]5C4)O[C@@H]3C)O[C@@H]2C)C[C@H](O)C1O (stereo partly drawn)	11	78*	3	0
Cc1cc(C)n2nc3c(c(C)cc(C)[n+]3-c3ccccc3)c2n1	16	33*	1	0
CCOCCn1cnc2sc(C(=O)N3CCC4(CC3)OCCO4)c(C)c2c1=O	13	2	-2	0
COc1ccc(O)c(CN2CCN(C)CC2)c1	16	2	-2	0
Cc1c(C)n(C)c2cc3c(C(F)(F)F)cc(=O)[nH]c3cc12	-1	4	1	0
CSc1ccccc1NC(=O)c1ccc(N2CC3CC(C2)c2cccc(=O)n2C3)c(N)c1 (stereo not drawn)	10	4	-1	0
CCOC(=O)C1C2NC(=S)N(CCc3ccccc3)C1(C)Oc1c(OCC)cccc12 (stereo not drawn)	20	7	4	0
COc1ccc2[nH]c(C)c(CCNCc3ccc(OC(F)(F)F)cc3)c2c1	42	9	3	0
CCOC(=O)c1c(C)n(CCCOC)c2c1cc(O)c1ccccc12	2	-32	-1	0
CCN(CC)c1ccc(CNC(C)C(O)c2ccccc2)cc1 (stereo not drawn)	3	53*	-1	0
O=C1C(=O)c2ccccc2-c2ccccc21	16	99*	1	-1
SMILES	MITF inh	TEAD-YAP block	GPR151 activ	FBW7 act
COc1ccc(CCNCc2cc(OC)c(OC)c(OC)c2)cc1OC	41	13	-1	0
C[C@@H]1O[C@@H](O[C@@H]2C=C3CCC4C(CC[C@]5(C)[C@@H](c6ccc(=O)oc6)CC[C@]45O)[C@@]3(C)CC2)[C@H](O)[C@H](O)[C@H]1O (stereo partly drawn)	5	.	10*	0
CC(C)CC(=O)NC(=O)NC(C)Cc1ccccc1 (stereo not drawn)	0	-11	0	0
COc1ccc(O)c(CN2CCN(Cc3ccccc3Cl)CC2)c1	51*	-3	-1	0
CN(C)c1ccc(-c2cc[n+](C)cc2)cc1	17	56*	2	0
C[C@H]1CCC/C=C/C2C[C@H](O)C[C@H]2[C@H](O)/C=C/C(=O)O1 (stereo partly drawn)	3	.	2	2.1*
Cc1cccc(OP(N)(=O)Oc2cccc(C)c2)c1	-2	3	-1	0
CC(=O)c1ccc(OC(=O)N(C)c2ccccc2)cc1	-6	-41	0	0
COc1ccccc1N1CCN(Cc2ccc(F)cc2)CC1	9	-3	0	0
COC(=O)C[C@@](O)(CCC(C)(C)O)C(=O)O[C@@H]1C(OC)=C[C@]23CCCN2CCc2cc4c(cc2[C@@H]13)OCO4	7	101*	-2	1
N#Cc1cc2cc3c(cc2nc1N1CCN2CCCC2C1)OCO3 (stereo not drawn)	6	5	0	0
O=C(Nc1cc(Cl)c([N+](=O)[O-])cc1Cl)c1cccs1	10	14	2	0
CC[C@@]1(O)C(=O)OCc2c1cc1n(c2=O)Cc2cc3ccccc3nc2-1	8	76*	0	0
O=C1C=CC(=O)c2c(O)cccc21	108*	2	0	0
COc1ccc(-c2nc(CSCC(=O)N3CCC4(CC3)OCCO4)c(C)o2)cc1OC	0	-6	0	0
Cc1ccc(-n2c(/C=C\c3ccc(F)cc3)nc3ccccc3c2=O)cc1F	-9	7	3	0
COc1ccc(CN2C(=O)NC(=O)/C(=C\c3sccc3C)C2=O)cc1	-5	1	0	0
O=c1[nH]c(O)c(N=Nc2ccc3c(c2)OCCO3)c(=O)[nH]1	48	62*	-4	0
NCCc1cc(O)c(O)cc1O	114*	-9	0	0
CCn1nc(-c2ccc([N+](=O)[O-])cc2)nc2c(=O)n(C)c(=O)nc1-2	9	70*	-8	0
CCC1/C=C/C=C/C[C@H](C)[C@@H](O)[C@](C)(O)C(=O)[C@@H](C)[C@H](O)[C@@H](C)C(=O)[C@H](C)[C@@H](O)[C@H](C)/C=C/C(=O)OC2[C@@H](C)C(CC1)OC1(CC[C@@H](C)C(C[C@H](C)O)O1)[C@@H]2C (stereo partly drawn)	-1	94*	4	0
COc1cc([C@@H]2c3cc4c(cc3[C@@H](O)[C@H]3COC(=O)[C@H]23)OCO4)cc(OC)c1O	11	-9	3	1
N#CC1=C2SCC(O)(c3ccco3)N2C(=O)CC1c1ccccc1F (stereo not drawn)	9	41*	2	1
CCCCCC[C@H]1C(=O)O[C@H](C)[C@H](NC(=O)c2cccc(NC=O)c2O)C(=O)O[C@@H](C)[C@@H]1OC(=O)CC(C)C	-17	50*	0	0

Bioassay records deposited in PubChem BioAssay by The Scripps Research Institute Molecular Screening Center.
